Measurements as given in PubChem BioAssay (NCI).
This is part of a sample that, as a whole, favours compounds with a hit. Of some 83,000 tested, about 20% had one in any assay.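 Treatment: one concentration, 48 hours, 96-well format. Scoring: percent growth, with anything below 10 considered active.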 Unmarked numbers belong to inactive results. Activity calls are given as the source filed them.

test system: NCI/ADR-RES ovarian; assay: NCI-60 one-dose screen, 48 h (100 = growth as untreated, 0 = no growth, -100 = all killed); conditions: 10 µM unless noted

Compound	growth
COc1cc2c3c(c4c5ccccc5[nH]c4c2c(OC)c1OC)C(=O)N(O)C3=O	43.8%
Cc1cc2nc3c4cc(O)ccc4n(CCN(C)C)c3nc2cc1C	-40.2% (active)
Cc1csc(Nc2nc(-c3ccc(Cl)cc3)nc(C(Cl)(Cl)Cl)n2)n1	91.3%
Cc1cc(C)nc(NC(N)=NCCc2ccccc2)n1	85.9%
COc1cc(-c2c(C#N)c(-c3cccs3)nc3c2c(-c2ccccc2)nn3-c2ccccc2)ccc1O	88.9%
CN1CCN(c2ccc3nc(-c4[nH]ncc4Nc4ncnc5c4OCCCN5)[nH]c3c2)CC1	-6.16% (active)
COC(=O)[C@]12CC[C@@H](C)[C@H](C)[C@@H]1C1=CC[C@@H]3[C@@]4(C)C[C@@H](O)[C@H](O)[C@@](C)(CO)C4=CC[C@@]3(C)[C@]1(C)CC2	-45.6% (active)
O=C(NO)c1ccc(Cn2c(=O)n(-c3ccccc3)c(=O)c3ccccc32)cc1	101%
COC(=O)[C@]12CC[C@@H](C)[C@H](C)[C@@H]1C1=CC(=O)[C@@H]3[C@@]4(C)C[C@@H](O)[C@H](O)[C@@]5(C)COC(=C45)C[C@@]3(C)[C@]1(C)CC2	20.8%
Cn1cc(-c2csc(-c3cn(CCN)c4ccc(F)cc34)n2)c2cccnc21	78.3%
CN(C)CCCCC(C(=O)CBr)(c1ccccc1)c1ccccc1	43.9%
CC/C=C\C[C@H]1CC=C2C(=O)C=C[C@@H]2CC=CCCCC(=O)O[C@@H](CCCCC)CC=C2C(=O)C=C[C@@H]2CC=CCCCC(=O)O[C@@H](CCCCC)CC=C2C(=O)C=C[C@@H]2CC=CCCCC(=O)O[C@@H](CCCCC)CC=C2C(=O)C=C[C@@H]2CC=CCCCC(=O)O1	92.6% [7.9 µM]
Clc1ccc2c(NCCNc3nc(-c4ccccc4)cc(-c4ccccc4)n3)ccnc2c1	-41.8% (active)
Cc1ccc(N(CC(=O)Nc2ccc(S(=O)(=O)N3CCC(N4CCCC4)CC3)cc2)S(=O)(=O)c2ccc(Cl)cc2)cc1	70.2%
Oc1ccc(Nc2ccccc2)cc1	87.8%
CCCCCCCCNc1cccc2c1C(=O)c1ccccc1C2=O	112%
Cc1cc(N(CCCNc2ccnc3cc(Cl)ccc23)Cc2ccco2)nc(N2CCN(C)CC2)n1	59.8%
C=C1C(=O)O[C@H]2[C@H]1CC/C(Cn1cc(-c3ccc(OC)cc3)nn1)=C\CC[C@@]1(C)O[C@@H]21	24.7%
O=c1[nH]c2c3ccncc3cc(-c3cccc(Cl)c3)c2c2cnccc12	50.3%
O=C1CNCCN1	106%

Compound	growth
COc1ccc(/C=C/C(=O)NCC(C)O)cc1 (centres undefined)	106%
O=C1Nc2ccccc2/C1=C/c1cn(CCCn2c3ccccc3c(=O)c3ccccc32)c2ccccc12	90.3%
Cn1cc(-c2csc(-c3c[nH]c4ccc(F)cc34)n2)c2cccnc21	9.55% (active)
Cc1cc(Cl)nc(N(CCCNc2ccnc3cc(Cl)ccc23)Cc2ccco2)n1	5.99% (active)
COc1cc(/C=C/c2cc(/C=C/c3ccc(O)c(OC)c3)n(-c3ccc(Cl)cc3)c(=O)n2)ccc1O	96.5%
CC1(c2ccccc2)OC1C(=O)O (centres undefined)	94.5%
COc1cc(/C=C2\C(=O)N(CC(O)COc3cc(O)c4c(=O)cc(-c5ccccc5)oc4c3)c3ccccc32)cc(OC)c1O (centres undefined)	87.5%
Oc1cccc2oc(=S)[nH]c12	102%
COc1ccc2c(c1)c(-c1nc(-c3c[nH]c4ncccc34)cs1)cn2CCN	84.1%
C=C(C)[C@@H]1CC[C@]2(C(=O)N3CCCNCC3)CC[C@]3(C)[C@H](CC[C@@H]4[C@@]5(C)CCC(=O)C(C)(C)[C@@H]5CC[C@]43C)[C@@H]12	91.8%
Cc1ccc(NC2CC(=O)N(c3c(C)cc(C)cc3C)C2=O)c(C)c1 (centres undefined)	106%
CC1c2ccccc2N(S(=O)(=O)c2ccccc2)C1C (centres undefined)	70.4%
Nc1ccc(Cl)cn1	98.7%
CCc1nnc(NC(=O)c2ccoc2COc2ccccc2)s1	12%
Nc1c2c(nc3ccc(Br)cc13)CC(c1ccccc1)CC2=O (centres undefined)	11%
CC(C)(C)n1cc(-c2ccnc(NCCCNS(=O)(=O)c3ccc(Cl)cc3)c2)c(-c2cccc(F)c2)n1	73.5%
COc1cc(/C=N/NC(=S)NNC(=S)NC2CCCCC2)cc(OC)c1OC	97.5%
COc1ccc2[nH]c(-c3ccc(Cl)cc3)cc(=O)c2c1	102%
Cc1cc(N(CCCNc2ccnc3cc(Cl)ccc23)Cc2ccco2)nc(Cl)n1	45.7%
